# Assay outcomes (PubChem)
# ASM inhibitor – blocks human secretory acid sphingomyelinase; placental ASM, HMU-PC fluorogenic substrate, 60 min; 340,000 tested, 0.006% active; P17405; Potency, µM (titrated, usually from 57.5 µM), without a hit: top-dose activity change, negative = inhibition, most hits filed as inhibitors; further: potency means the concentration at half of the fitted maximal effect
# Target sequence (P17405 47-631 limits assumed): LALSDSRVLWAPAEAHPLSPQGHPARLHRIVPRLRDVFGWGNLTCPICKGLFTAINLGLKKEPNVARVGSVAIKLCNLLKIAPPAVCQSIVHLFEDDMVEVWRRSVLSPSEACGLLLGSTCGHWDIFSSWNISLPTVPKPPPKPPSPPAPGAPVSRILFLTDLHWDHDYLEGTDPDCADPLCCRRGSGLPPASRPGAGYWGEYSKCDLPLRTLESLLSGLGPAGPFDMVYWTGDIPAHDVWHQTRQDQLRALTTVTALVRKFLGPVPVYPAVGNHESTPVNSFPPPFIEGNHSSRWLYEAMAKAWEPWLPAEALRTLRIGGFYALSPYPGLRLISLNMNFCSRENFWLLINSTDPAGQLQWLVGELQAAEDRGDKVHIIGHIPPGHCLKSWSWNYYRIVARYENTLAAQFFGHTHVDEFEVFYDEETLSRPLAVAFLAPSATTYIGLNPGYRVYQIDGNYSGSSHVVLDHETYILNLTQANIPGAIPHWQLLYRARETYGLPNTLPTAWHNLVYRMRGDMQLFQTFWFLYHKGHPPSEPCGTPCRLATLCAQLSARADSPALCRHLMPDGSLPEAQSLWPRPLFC
#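 Human placenta-derived ASM preincubated with compound 10 min at room temperature, then reacted with 9 uM (final) fluorogenic HMU-PC substrate for 60 min at 37 C. Stop solution raises pH to 10; fluorescence read at Ex 386/Em 447 nm.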
# IL1B secr inh – inhibitors of inflammasome signaling (IL-1 beta secretion). THP-1 LPS/ATP IL-1B secretion, AlphaLISA, 16 h; hits give low values. activity change, % at 57.5 µM. 360,000 tested, 4.7% active. AID 743279; in the data active means activity change below about -50%; inconclusive means mostly about -30% to -49%; further: on the % scale 0 is the no-effect control and ±100 the full control effect
#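 THP-1 cells pretreated 1 hr with compounds (up to 57.5 uM final), then stimulated with LPS (250 ng/mL final) plus ATP (1.25 mM final); secreted IL-1B measured by AlphaLISA after 16 hr, decreased signal indicating inhibition.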
# TDP1 cell CPT – growth inhibition of DT40 Tdp1-/-;hTDP1 cells with camptothecin (screen for TDP1 inhibitors); 420,000 tested, 12% active; Potency, µM (top dose mostly 46.2 µM), inactives show top-dose activity change, negative = growth inhibition, actives largely listed as inhibitors; chicken DT40 Tdp1-/-;hTDP1 cells + 20 nM CPT, ATP luminescence, 48 h; further: potency means the concentration at half of the fitted maximal effect; on the % scale 0 is the no-effect control and ±100 the full control effect; nearly all actives have a fitted effect of over 55% in size
#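 Chicken DT40 Tdp1-/- cells stably complemented with human TDP1 were seeded at 400 cells/well in medium containing 20 nM camptothecin, exposed to pin-transferred compounds, and grown at 37 °C for at least 48 hr. Viability was read as ATP luminescence.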
# TGFb SMAD3 inh – blocks TGF-b signaling; Potency, µM (doses to about 46.1 µM), without a hit: top-dose activity, negative = inhibition, most hits filed as inhibitors; 410,000 tested, 1.2% active; AID 588855; HepG2 CAGA-GFP TGF-b/SMAD3 reporter, GFP fluorescence, 18 h; TGF-beta stimulated, 500 pg/mL final; further: potency means the concentration at half of the fitted maximal effect; on the % scale 0 is the no-effect control and ±100 the full control effect; nearly all actives have a fitted effect of over 65% in size
#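 Inhibition was scored as loss of TGF-beta-induced (500 pg/mL final, 18 hours, 37 degrees C) GFP in HEPG2 cells carrying a CAGA-GFP reporter, in DMEM with 1% FBS. Well GFP was summed per cell; Activity was normalised to unstimulated and stimulated DMSO wells, then concentration-response fitting.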
# TDP1 cell noCPT – qHTS for Inhibitors of human tyrosyl-DNA phosphodiesterase 1 (TDP1): qHTS in cells in absence of CPT; 420,000 tested, 15% active; Potency, µM (top dose mostly 46.2 µM), without a hit: top-dose activity change, negative = growth inhibition, usual class: inhibitors; DT40 Tdp1-/- hTDP1 cells, no CPT, ATP luminescence, 48 h; further: potency means the concentration at half of the fitted maximal effect; on the % scale 0 is the no-effect control and ±100 the full control effect; nearly all actives have a fitted effect of over 55% in size
#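 Chicken DT40 Tdp1-/- cells complemented with human TDP1, screened without camptothecin (DMSO vehicle only), 400 cells/well. Compounds pin-transferred, cells incubated at 37 °C for at least 48 hr. Growth read as ATP-dependent luminescence (CellTiter-Glo, 30 min at RT).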
# HepG2 viability – kills HepG2 cells in TGF-b inhibitor counter-screen; HepG2 CAGA-GFP viability, ATP luminescence, 18 h; Potency, µM (series often up to 46.1 µM), inactives show top-dose activity change, negative = cytotoxicity, most hits filed as cytotoxic; 410,000 tested, 0.76% active; AID 588856; further: potency means the concentration at half of the fitted maximal effect
#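 HepG2 CAGA-GFP cells (1000/well, DMEM with 1% FBS) received compound, then TGF-beta at 500 pg/mL final, and were incubated 18 hours at 37 degrees C. Viability was read by CellTiter-Glo luminescence. Media-only wells were set as complete cell-killing and DMSO as no toxicity.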
# The depositor's hits bear a star; i = inactive; ? = inconclusive; . = no result given; [ ] = dose if it differs, or a comment. Sampled rows, rich in hits. Any-hit rate of the full collection: about 19%. Unless noted, the call rests on the fitted dose curve; in most records, active means well fitted curve in the direction sought with a large enough effect; inconclusive means small, poorly fitted or top-dose-only effect, or another doubt; inactive means no such curve, though single readings can be large; an effect the other way counts as inactive or inconclusive.
SMILES,ASM inhibitor,IL1B secr inh,TDP1 cell CPT,TGFb SMAD3 inh,TDP1 cell noCPT,HepG2 viability
Cn1c(=O)c2c(nc(CN3CCN(c4ccc(F)cc4)CC3)n2Cc2ccccc2F)n(C)c1=O,-15.3%,1.6,10.3µM*,-10.6%,8.2µM*,0.7%
Cc1cccc(C(=O)NCc2nc(-c3ccccc3NC(=O)C3CCCO3)oc2C)c1 (stereo not given),.,.,-6.5%[9.04 µM],.,-4.9%,.
COc1ccc(-c2nn3c(=O)cc(CN4CCN(C(=O)/C=C/c5ccccc5)CC4)nc3s2)cc1,.,.,-10.5%,-16.7%,?,-16.5%
O=C(Cn1ccn(-c2ccc(F)c(F)c2)c(=O)c1=O)NCc1ccccc1,.,.,0.6%,1.8%,0.9%,-22.9%
C[C@H](CO)N1C[C@H](C)[C@@H](CN(C)S(C)(=O)=O)Oc2ccc(NS(=O)(=O)c3cn(C)cn3)cc2C1=O,3.9%,16.9,5.0%,9.9%,1.0%,5.3%
O=C(CCS(=O)(=O)c1ccc(Cl)cc1)N1CCN(S(=O)(=O)c2cccs2)CC1,2.1%,19.4,-27.6%,?,-25.0%,-11.9%
CCOc1ccccc1NC(=O)c1cccc(NC(=O)C2CCCC2)c1,0.0%,?,?,1.6%,?,-3.1%
NC(=O)c1cc[n+](CC2=C(C(=O)[O-])N3C(=O)[C@@H](NC(=O)Cc4cccs4)[C@H]3SC2)cc1,.,.,-5.6%[21.1 µM],.,-19.5%[21.1 µM],.
COc1ccccc1CNc1ncnc2cc(OC)c(OC)cc12,1.9%,-20.2,20.6µM*,-17.1%,23.1µM*,-35.2%
O=[N+]([O-])c1cc(F)cc(F)c1Nc1ccc(F)cc1,-10.2%,-0.5,-20.5%,0.0%,-4.9%,-0.5%
COc1ccc(N/C(=C/[N+](=O)[O-])SC)cc1,-0.8%,-56.9*,5.4%,2.3%,-10.3%,-2.3%
COc1ccccc1-c1cc(NC(C)=O)c2ncc(-c3ccccc3)n2c1,.,-27.5,20.6µM*,?,9.2µM*,-69.7%
Cc1cc2c(SCC(=O)N3CCN(c4ccccc4)CC3)ncnc2s1,-1.4%,?,?,3.3%,?,-2.6%
CCc1ccc(C2=NN(C(=O)CCC(=O)O)C(c3cccs3)C2)cc1 (stereo not given),-2.9%,9.9,-20.2%,-4.2%,9.3%,-1.1%
CSc1nsc(SC)c1NC(=O)Nc1ccccn1,0.0%,1.3,16.4µM*,-0.2%,?,-17.2%
COc1cccc(CC(=O)N(CCC2=CCCCC2)c2c(N)n(Cc3ccccc3)c(=O)[nH]c2=O)c1,.,12.6,2.9%,-16.5%,?,1.7%
OCCC1CN(CC(c2ccccc2)c2ccccc2)CCN1C1CCCC1 (stereo not given),-0.9%,-14.1,?,-15.5%,18.4µM*,-21.7%
COc1ccccc1P(=O)(Cc1ccccc1[N+](=O)[O-])c1ccccc1 (stereo not given),-0.8%,-9.9,?,-10.4%,14.6µM*,-18.0%
CCN1/C(=C\C=C2\C(=O)N(C)C(=S)N2C)Sc2ccccc21,-0.1%,20.2,-4.8%,8.4%,?,-17.2%
COC(=O)NC(=C(Cl)Cl)S(=O)(=O)c1ccccc1,5.3%,-118.2*,6.51µM*,?,10.3µM*,9.3%
CCOC(=O)CC(=O)CSc1nc(CC)c(C)cc1C#N,114.2%,-6.5,?,19.0%,13µM*,20.2%
CCC1CN(C(=O)N2CCC(C(=O)NCc3ccc(N(C)C)cc3)CC2)c2ccccc2O1 (stereo not given),.,.,16.4µM*,-19.4%,?,6.6%
COc1cc(/C=C2\N=C(c3ccccc3)NNC2=O)cc(OC)c1OC,-3.2%,29.2,5.17µM*,?,4.61µM*,-20.4%
Cc1[nH]c2ccccc2c1C(C[N+](=O)[O-])c1cccc(O)c1 (stereo not given),-6.2%,-7.2,?,?,?,-1.4%
CCn1c(-c2ccccc2F)nc2cc(C(=O)NCc3ccc(C)o3)cc(NC(C)=O)c21,.,.,-10.0%,.,2.1%,.
SMILES,ASM inhibitor,IL1B secr inh,TDP1 cell CPT,TGFb SMAD3 inh,TDP1 cell noCPT,HepG2 viability
Cc1cc(N2CCOCC2)nc2ccc(NC(=O)CCC(=O)N3CCN(c4ccc(F)cc4)CC3)cc12,i,15.8,9.2µM*,-13.7%,8.2µM*,2.4%
O=c1[nH]nc(Cc2ccc(-c3cccc(Cl)c3)o2)c2ccccc12,-17.5%,53.3,16.4µM*,-4.5%,?,-25.1%
COc1cc(OC)cc(-c2c(-c3ccc(F)cc3)c3cc(-c4ccc(SC)cc4)ccc3n2C)c1,32.5%,0.0,?,9.9%,?,0.3%
CCCCN(C1CCS(=O)(=O)C1)S(=O)(=O)c1ccc(OC)c(OC)c1 (stereo not given),1.7%,5.9,-6.3%,?,-1.6%,-2.2%
CCCCn1nnnc1SCC(=O)NC1CCCCC1,6.8%,39.0,7.0%,12.7%,-3.2%,3.8%
c1ccc2c(c1)nnn2Cc1nnc2sc(-c3ccc4c(c3)OCCO4)nn12,-1.7%,6.4,?,0.2%,16.4µM*,-2.0%
CCOC(=O)c1nn(-c2ccc(F)cc2)c(=O)cc1OCC(=O)N1CCN(c2ccccc2)CC1,1.1%,-12.8,?,-3.6%,?,-47.4%
CCc1cccc(CC)c1NC(=O)C1CN(S(=O)(=O)c2ccccc2)CCN1S(=O)(=O)c1ccccc1 (stereo not given),0.1%,-24.8,?,?,?,-1.5%
COc1cc(S(=O)(=O)NC2CCCCC2C)ccc1-n1cnnn1 (stereo not given),-5.0%,31.3,-17.8%,-9.3%,?,12.0%
O=C(NCc1ccccc1)c1ccc(NC(=O)C2CCCC2)cc1,-0.2%,-15.5,-8.6%,2.0%,-26.6%,-12.5%
CCOc1ccc(CCNC(=O)C2CCN(C(=O)N3CC(CC)Oc4ccccc43)CC2)cc1 (stereo not given),.,.,14.6µM*,0.0%,14.6µM*,4.1%
O=C(C[n+]1cccc2cccc(O)c21)c1ccc(F)cc1,.,.,7.08µM*,-26.9%,?,-47.7%
O=C(COC(=O)COc1ccc(Cl)cc1)Nc1ncc(Br)s1,-4.0%,0.6,-27.7%,4.2%,-25.3%,15.1%
C=CC[C@@H](Cc1ccc(F)cc1)C(=O)OC[C@H]1CCCN1C(=O)[C@@H](CC=C)CC(=O)N[C@@H](CO)Cc1ccccc1,-5.8%,-5.8,11.6µM*,?,11.6µM*,-9.9%
Cc1ccc(-n2nnnc2SCC(=O)c2cc(C)n(-c3cc(C)on3)c2C)cc1,-1.2%,11.6,11.6µM*,-33.7%,14.6µM*,-34.5%
COC(=O)c1ccc(Cn2cc(Cl)cn2)cc1,2.4%,?,-11.7%,-7.5%,-5.8%,-16.7%
CC1(C)CC2CC(C)(CN2S(=O)(=O)c2cccc(C(N)=O)c2)C1 (stereo not given),-0.5%,6.3,-29.7%,-8.0%,?,-16.4%
